Measured values as given in PubChem BioAssay AID504608 (National Center for Advancing Translational Sciences (NCATS), 2011).
Several values for one entry are separate records, joined by “and”; a condition that tells them apart may be missing. Equal values may be shown once. Activity calls are given as the source filed them. Calls follow the shape of the dose curve; as a rule, active = well fitted inhibition curve with a large enough effect; inconclusive = small, poorly fitted or top-dose-only effect; inactive = flat fitted curve, though single readings scatter.

Assay: Quantitative high throughput screen for delayed death inhibitors of the malarial parasite plastid, 48 hour incubation.
Conditions: P. falciparum in erythrocytes, luciferase growth
Description: NIH Molecular Libraries Probe Production Network [MLPCN] NIH Chemical Genomics Center [NCGC] MLPCN Grant: R21 NS059500 Assay Provider: David Fidock and Eric Ekland, Columbia University The goal of this screen is to discover new antimalarial compounds that act by inhibiting the development of the apicoplast in the malarial parasite Plasmodium falciparum. The biochemical processes that make this organelle essential for erythrocytic stage parasites are not well understood. However, antibiotics, such as azithromycin and tetracycline, which target the apicoplast translational machinery, have a potent antimalarial effect. […] We have developed a cell-based assay that measures parasite growth based on the expression of an integrated copy of a firefly luciferase reporter. To detect small molecules that cause this 'delayed death' phenotype, erythrocytes infected with the luciferase-expressing parasites were incubated with compounds for either one or two generations, corresponding to 48 and 96 hours, respectively. Compounds that inhibit parasite growth in the second generation, but not the first, should be enriched in antimalarials that target the apicoplast. Growth inhibition is detected by a decrease in luciferase activity
Four microliters of culture medium (RPMI 1640 with 0.5% w/v Albumax (GIBCO), 24 mM sodium bicarbonate and 10 ug/mL gentamycin) were dispensed by a Multi-drop Combi into white solid 1536-well plates (Grenier) and 23 nL compound was added by a pin tool. Four microliters of infected erythrocytes (2% hematocrit, 0.1% parasitemia final concentration) in culture medium were dispensed and the plates incubated for 48 hours at 37 C in 5% CO2. Two microliters of luciferase detection reagent was added and luminescence was detected by a ViewLux (PerkinElmer) reader

Q: With `C[C@@H]1CN([C@@H](C)CO)C(=O)c2cc(NC(=O)Nc3ccccc3)ccc2O[C@@H](C)CCCCO[C@H]1CN(C)C(=O)OC(C)(C)C` as the molecule, how does the Potency read?
A: Its Potency is 565 nM (active).

Q: Which Potency does the source give for `C[C@@H]1CN([C@@H](C)COC(=O)c2ccccc2)C(=O)c2cc(NC(=O)Nc3ccccc3)ccc2O[C@@H](C)CCCCO[C@H]1CN(C)C(=O)OC(C)(C)C` here?
A: The Potency was 400 nM (active).

Q: With `COc1ccc(COC[C@H](C)N2C[C@@H](C)[C@H](CN(C)Cc3ccc(OC)cc3)OCCCC[C@H](C)Oc3ccc(NC(=O)Nc4ccccc4)cc3C2=O)cc1` as the molecule, how does the Potency read?
A: Its Potency is 565 nM (active).

Q: With `C[C@@H]1CN([C@@H](C)CO)C(=O)c2cc(NC(=O)Nc3ccccc3)ccc2O[C@@H](C)CCCCO[C@H]1CN(C)S(=O)(=O)c1cccnc1` as the molecule, how does the Potency read?
A: Its Potency is 2830 nM (active).

Q: For `C[C@@H]1CN([C@H](C)CO[Si](C)(C)C(C)(C)C)C(=O)c2cc(NC(=O)Nc3ccccc3)ccc2O[C@@H](C)CCCCO[C@H]1CN(C)S(=O)(=O)c1ccc(F)cc1`, which Potency is on record?
A: The Potency was 225 nM (active).

Q: Which Potency does the source give for `C[C@@H]1CN([C@@H](C)COC(=O)c2ccccc2)C(=O)c2cc(NC(=O)Nc3ccccc3)ccc2O[C@@H](C)CCCCO[C@H]1CN(C)S(=O)(=O)c1ccc(F)cc1` here?
A: The Potency was 63.4 nM (active).

Q: With `C[C@@H]1CN([C@@H](C)CO)C(=O)c2cc(NC(=O)Nc3ccccc3)ccc2O[C@@H](C)CCCCO[C@H]1CN(C)Cc1ccc(C(F)(F)F)cc1` as the molecule, how does the Potency read?
A: Its Potency is 1000 nM (active).

Q: With `C[C@@H]1CN([C@@H](C)CO)C(=O)c2cc(NC(=O)Nc3ccccc3)ccc2O[C@@H](C)CCCCO[C@H]1CN(C)S(=O)(=O)c1ccc(C(F)(F)F)cc1` as the molecule, how does the Potency read?
A: The Potency was 896 nM (active).

Q: Which Potency does the source give for `COc1ccc(COCCN2C[C@@H](C)[C@H](CN(C)S(=O)(=O)c3ccc(F)cc3)OCCCC[C@H](C)Oc3ccc(NC(=O)Nc4ccccc4)cc3C2=O)cc1` here?
A: Its Potency is 100 nM (active).

Q: For `COCCOCOC[C@H](C)N1C[C@@H](C)[C@H](CN(C)S(=O)(=O)c2ccc(F)cc2)OCCCC[C@H](C)Oc2ccc(NC(=O)Nc3ccccc3)cc2C1=O`, which Potency is on record?
A: The Potency was 11.3 nM (active).

Q: Which Potency does the source give for `C[C@@H]1CN([C@@H](C)CO)C(=O)c2cc(NC(=O)Nc3ccccc3)ccc2O[C@@H](C)CCCCO[C@H]1CN(C)S(=O)(=O)c1ccccc1F` here?
A: Its Potency is 634 nM (active).

Q: Which Potency does the source give for `C[C@@H]1CN([C@@H](C)CO)C(=O)c2cc(Nc3nc4ccccc4o3)ccc2O[C@@H](C)CCCCO[C@H]1CN(C)S(=O)(=O)c1ccc(F)cc1` here?
A: The Potency was 1590 nM (active).

Q: With `C=CCOC(=O)N(C)C[C@@H]1OCCCC[C@H](C)Oc2ccc(NC(=O)Nc3ccccc3)cc2C(=O)N([C@H](C)COC(=O)c2ccccc2)C[C@H]1C` as the molecule, how does the Potency read?
A: Its Potency is 504 nM (active).

Q: For `Cc1noc(C)c1NC(=O)Nc1ccc2c(c1)C(=O)N([C@@H](C)CO)C[C@@H](C)[C@H](CN(C)S(=O)(=O)c1ccc(F)cc1)OCCCC[C@H](C)O2`, which Potency is on record?
A: Its Potency is 126 nM (active).

Q: With `C[C@@H]1CN([C@@H](C)COC(=O)C(C)(C)C)C(=O)c2cc(NC(=O)Nc3ccccc3)ccc2O[C@@H](C)CCCCO[C@H]1CN(C)S(=O)(=O)c1ccc(F)cc1` as the molecule, how does the Potency read?
A: The Potency was 11.3 nM (active).

Q: With `C[C@@H]1CN(C)C(=O)c2cc(NC(=O)Nc3ccccc3)ccc2O[C@@H](C)CCCCO[C@@H]1CN(C)S(=O)(=O)c1ccc(F)cc1` as the molecule, how does the Potency read?
A: The Potency was 1260 nM (active).

Q: With `C[C@@H]1CN([C@@H](C)CO[Si](C)(C)C(C)(C)C)C(=O)c2cc(NC(=O)Nc3ccccc3)ccc2O[C@@H](C)CCCCO[C@H]1CN(C)S(=O)(=O)c1ccc(F)cc1` as the molecule, how does the Potency read?
A: Its Potency is 1.1 nM (active).

Q: With `C[C@@H]1CN([C@@H](C)CO)C(=O)c2cc(NC(=O)Nc3ccccc3)ccc2O[C@@H](C)C/C=C\CO[C@H]1CN(C)S(=O)(=O)c1ccc(F)cc1` as the molecule, how does the Potency read?
A: Its Potency is 356 nM (active).

Q: With `C[C@@H]1CN(CCO)C(=O)c2cc(NC(=O)Nc3ccccc3)ccc2O[C@@H](C)CCCCO[C@H]1CN(C)S(=O)(=O)c1ccc(F)cc1` as the molecule, how does the Potency read?
A: Its Potency is 179 nM (active).

Q: For `C=CCOC(=O)N(C)C[C@H]1OCCCC[C@H](C)Oc2ccc(NC(=O)Nc3ccccc3)cc2C(=O)N([C@@H](C)CO[Si](C)(C)C(C)(C)C)C[C@H]1C`, which Potency is on record?
A: The Potency was 283 nM (active).

Q: Which Potency does the source give for `C[C@@H]1CN([C@@H](C)COC(C)(C)C)C(=O)c2cc(NC(=O)Nc3ccccc3)ccc2O[C@@H](C)CCCCO[C@H]1CN(C)S(=O)(=O)c1ccc(F)cc1` here?
A: Its Potency is 1.3 nM (active).

Q: With `CC(C)NC(=O)Nc1ccc2c(c1)C(=O)N([C@@H](C)CO)C[C@@H](C)[C@H](CN(C)S(=O)(=O)c1ccc(F)cc1)OCCCC[C@H](C)O2` as the molecule, how does the Potency read?
A: Its Potency is 634 nM (active).

Q: For `C[C@@H]1CN([C@@H](C)CO)C(=O)c2cc(NC(=O)Nc3ccccc3)ccc2O[C@@H](C)CCCCO[C@H]1CN(C)S(=O)(=O)c1cccc(F)c1`, which Potency is on record?
A: Its Potency is 10 nM (active).

Q: With `C[C@@H]1CN([C@@H](C)CN=[N+]=[N-])C(=O)c2cc(NC(=O)Nc3ccccc3)ccc2O[C@@H](C)CCCCO[C@H]1CN(C)S(=O)(=O)c1ccc(F)cc1` as the molecule, how does the Potency read?
A: The Potency was 3.6 nM (active).

Q: For `C[C@@H]1CCCCO[C@H](CN(C)C(=O)Nc2ccc(F)cc2)[C@H](C)CN([C@@H](C)CO)C(=O)c2cc(NS(=O)(=O)c3ccccc3)ccc2O1`, which Potency is on record?
A: The Potency was 356 nM (active).

Q: For `Cc1noc(C)c1NC(=O)Nc1ccc2c(c1)C(=O)N(C(C)C)C[C@@H](C)[C@H](CN(C)S(=O)(=O)c1ccc(F)cc1)OCCCC[C@H](C)O2`, which Potency is on record?
A: The Potency was 63.4 nM (active) and 1.59 µM (active).

Q: For `C[C@@H]1CN([C@@H](C)CO)C(=O)c2cc(NC(=O)Nc3ccccc3)ccc2O[C@@H](C)C/C=C/CO[C@H]1CN(C)S(=O)(=O)c1ccc(F)cc1`, which Potency is on record?
A: Its Potency is 142 nM (active).

Q: With `C[C@@H]1CN(CCO[Si](C)(C)C(C)(C)C)C(=O)c2cc(NC(=O)Nc3ccccc3)ccc2O[C@@H](C)CCCCO[C@H]1CN(C)S(=O)(=O)c1ccc(F)cc1` as the molecule, how does the Potency read?
A: The Potency was 56.5 nM (active).

Q: With `COCOC[C@H](C)N1C[C@@H](C)[C@H](CN(C)S(=O)(=O)c2ccc(F)cc2)OCCCC[C@H](C)Oc2ccc(NC(=O)Nc3ccccc3)cc2C1=O` as the molecule, how does the Potency read?
A: Its Potency is 10 nM (active).

Q: With `C[C@@H]1CCCCO[C@@H](CN(C)Cc2ccc(F)cc2)[C@H](C)CN([C@@H](C)CO)C(=O)c2cc(NC(=O)Nc3ccccc3)ccc2O1` as the molecule, how does the Potency read?
A: The Potency was 4000 nM (active).

Q: Which Potency does the source give for `C=CCOC(=O)N(C)C[C@@H]1OCCCC[C@H](C)Oc2ccc(NC(=O)Nc3ccccc3)cc2C(=O)N([C@@H](C)CO)C[C@H]1C` here?
A: The Potency was 356 nM (active).

Q: Which Potency does the source give for `CC(C)N1C[C@@H](C)[C@H](CN(C)S(=O)(=O)c2ccc(F)cc2)OCCCC[C@H](C)Oc2ccc(NC(=O)Nc3ccccc3)cc2C1=O` here?
A: Its Potency is 17.9 nM (active).

Q: With `C[C@@H]1CN([C@@H](C)CO)C(=O)c2cc(N)ccc2O[C@@H](C)CCCCO[C@H]1CN(C)S(=O)(=O)c1ccc(F)cc1` as the molecule, how does the Potency read?
A: Its Potency is 159 nM (active).
